This passage reports growth inhibition, inhibition and outcome results from PubChem BioAssay.

Experiment [1] in a line: antimalarial activity against Dd2 strain (AID 2302;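 active means growth inhibition above 50% at the single 2 µM test dose, taken to imply half-maximal potency below 2 µM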;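 further: 0% = DMSO untreated growth and 100% = chloroquine plus artemisinin killed control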). The conditions noted are these: P. falciparum Dd2 in RBCs, LDH growth readout, 72 h; at 2 µM; active compounds read high.
Experiment [2] can be described thus: human hepatoma cell viability loss – ATP luminescence, cytotoxicity control for P. falciparum antimalarial project, primary screen (AID 2303;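 active means inhibition above 50%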;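 further: 0% = DMSO wells and 100% = digitonin-killed cells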). The conditions noted are these: HepG2 viability, 24-48 h, at 10 µM, active compounds read high.
Experiment [3] addresses L-lactate dehydrogenase (Plasmodium falciparum (isolate CDC / Honduras)) (UniProt Q27743). As to the kind of experiment: PfLDH activity inhibition – cell lysate, 3D7 strain, counter-screen for P. falciparum growth inhibition project (AID 2304).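 Further: 0% = vehicle and 100% = reference inhibitor.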 The conditions noted are these: P. falciparum 3D7 crude extract, LDH APAD/NBT absorbance; at 2 µM; active compounds read high.
Experiment [4] is described as follows: inhibition of 3D7 malaria parasite growth – strain 3D7 (AID 2306).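 Further: 0% = DMSO wells and 100% = chloroquine plus artemisinin control wells.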 The conditions noted are these: P. falciparum 3D7 erythrocytic growth, LDH absorbance, 72 h; at 2 µM; active compounds read high.
Experiment [5] addresses Calcium-dependent protein kinase 1 (Plasmodium falciparum (isolate 3D7)) (UniProt P62344). Briefly: PfCDPK1 kinase inhibitors, biochemical, TCAMS library (AID 1159585; cut-off not given, nearly all actives have IC50 up to about 0.98 µM;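 further: inhibitors leave more ATP so luminescence rises with inhibition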). Conditions: recombinant PfCDPK1, Kinase-Glo ATP depletion luminescence.
Experiment [6] deals with Plasmodium falciparum protein kinase 6 (PK6, PF3D7_1337100) (UniProt Q8IDW1). Briefly: PfPK6 kinase inhibitors, biochemical, TCAMS library (AID 1159586). The conditions noted are these: recombinant PfPK6, Kinase-Glo ATP depletion luminescence.
Experiment [7] concerns the target Protein kinase 7 (PK7), Plasmodium falciparum 3D7 (PF3D7_0213400) (UniProt Q7YTF7). As to the kind of experiment: inhibition of Plasmodium PK7 catalytic activity – biochemical, TCAMS antimalarial set, Kinase-Glo luminescence (AID 1159587). Conditions: recombinant PfPK7, Kinase-Glo ATP depletion luminescence.
Experiment [8] concerns the target Calcium-dependent protein kinase 4 (Plasmodium falciparum (isolate 3D7)) (UniProt Q8IBS5). Briefly: PfCDPK4 kinase inhibitors, biochemical, TCAMS library (AID 1159588; cut-off not given, nearly all actives have IC50 up to about 0.91 µM). Conditions: recombinant PfCDPK4, Kinase-Glo ATP depletion luminescence.

The structures appear in SMILES notation. A number with no mark means an inactive call. For some of these results: Results with a measured potency or affinity are listed apart. The source made the active and inactive calls. Unless noted, how the calls were made is not given here.

Sequence of Calcium-dependent protein kinase 4 (Plasmodium falciparum (isolate 3D7)) (Q8IBS5 whole entry, looked up): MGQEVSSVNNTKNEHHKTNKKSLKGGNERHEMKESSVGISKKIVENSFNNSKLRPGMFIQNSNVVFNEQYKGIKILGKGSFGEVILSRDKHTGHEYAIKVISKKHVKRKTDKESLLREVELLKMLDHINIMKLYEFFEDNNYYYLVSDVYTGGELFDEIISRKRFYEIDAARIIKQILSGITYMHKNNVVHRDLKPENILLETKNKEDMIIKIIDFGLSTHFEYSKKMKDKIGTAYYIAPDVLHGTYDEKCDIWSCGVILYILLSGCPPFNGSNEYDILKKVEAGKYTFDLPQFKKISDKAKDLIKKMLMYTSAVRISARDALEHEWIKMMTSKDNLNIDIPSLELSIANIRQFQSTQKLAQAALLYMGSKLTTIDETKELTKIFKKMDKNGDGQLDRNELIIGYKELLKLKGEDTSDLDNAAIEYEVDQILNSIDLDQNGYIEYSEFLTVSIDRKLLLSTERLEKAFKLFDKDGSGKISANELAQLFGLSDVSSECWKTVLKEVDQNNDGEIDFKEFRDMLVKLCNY
Sequence of L-lactate dehydrogenase (Plasmodium falciparum (isolate CDC / Honduras)) (Q27743 whole entry, looked up): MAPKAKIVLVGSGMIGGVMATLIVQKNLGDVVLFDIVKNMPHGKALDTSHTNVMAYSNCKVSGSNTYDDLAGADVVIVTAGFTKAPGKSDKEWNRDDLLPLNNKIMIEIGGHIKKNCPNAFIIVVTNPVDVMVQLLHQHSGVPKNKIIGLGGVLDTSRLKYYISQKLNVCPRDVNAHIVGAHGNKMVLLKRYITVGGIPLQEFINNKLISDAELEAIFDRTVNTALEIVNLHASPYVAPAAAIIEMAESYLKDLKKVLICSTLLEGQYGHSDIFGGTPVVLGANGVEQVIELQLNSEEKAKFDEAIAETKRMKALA
Sequence of Protein kinase 7 (PK7), Plasmodium falciparum 3D7 (PF3D7_0213400) (Q7YTF7 1-343): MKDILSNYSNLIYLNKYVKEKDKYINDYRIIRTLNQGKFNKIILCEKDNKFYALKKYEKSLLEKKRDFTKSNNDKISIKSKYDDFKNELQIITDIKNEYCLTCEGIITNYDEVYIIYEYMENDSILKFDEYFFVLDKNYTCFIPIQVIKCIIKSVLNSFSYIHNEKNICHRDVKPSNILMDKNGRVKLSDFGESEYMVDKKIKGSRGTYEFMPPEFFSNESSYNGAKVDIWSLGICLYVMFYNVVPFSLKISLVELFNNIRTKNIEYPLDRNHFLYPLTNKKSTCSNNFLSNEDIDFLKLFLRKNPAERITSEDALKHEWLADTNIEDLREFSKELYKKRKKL
Sequence of Calcium-dependent protein kinase 1 (Plasmodium falciparum (isolate 3D7)) (P62344 whole entry, looked up): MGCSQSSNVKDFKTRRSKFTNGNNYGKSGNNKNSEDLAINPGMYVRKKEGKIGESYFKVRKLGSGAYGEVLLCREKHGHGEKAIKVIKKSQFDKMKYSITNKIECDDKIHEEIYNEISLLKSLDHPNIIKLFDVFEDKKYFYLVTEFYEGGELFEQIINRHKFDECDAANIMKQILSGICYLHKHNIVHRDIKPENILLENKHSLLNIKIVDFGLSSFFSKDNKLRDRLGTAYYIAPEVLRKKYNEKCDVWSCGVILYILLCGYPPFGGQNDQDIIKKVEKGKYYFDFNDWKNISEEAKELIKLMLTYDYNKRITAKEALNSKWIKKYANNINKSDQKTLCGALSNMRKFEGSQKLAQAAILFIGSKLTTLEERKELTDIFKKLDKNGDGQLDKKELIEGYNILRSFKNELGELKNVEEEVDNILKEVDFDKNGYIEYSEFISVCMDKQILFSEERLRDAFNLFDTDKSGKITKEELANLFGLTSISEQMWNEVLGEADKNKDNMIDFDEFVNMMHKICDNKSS
Sequence of Plasmodium falciparum protein kinase 6 (PK6, PF3D7_1337100) (Q8IDW1 1-305): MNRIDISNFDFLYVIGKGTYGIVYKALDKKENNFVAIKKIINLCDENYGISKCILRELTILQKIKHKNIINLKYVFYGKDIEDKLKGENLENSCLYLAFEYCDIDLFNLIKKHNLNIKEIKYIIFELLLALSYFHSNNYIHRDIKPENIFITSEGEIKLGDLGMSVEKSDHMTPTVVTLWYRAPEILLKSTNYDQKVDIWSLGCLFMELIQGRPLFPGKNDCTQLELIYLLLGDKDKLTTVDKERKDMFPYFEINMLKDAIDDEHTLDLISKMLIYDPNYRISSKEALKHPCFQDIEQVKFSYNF

In the case of `Cc1ccc(Cl)cc1NC(=O)c1c(-c2ccccc2Cl)noc1C`, the growth inhibition in experiment [1] was 37%; in experiment [4], 88% (active). Besides, the inhibition is 9% in experiment [2] and -1% in experiment [3]. Further, the result in experiment [5], in experiment [6], in experiment [7] and in experiment [8] was inactive.

Take `Cc1ccc(NC(=O)c2ccc(CN3CCCN(Cc4cccc(C#N)c4)CC3)cc2)cc1F`: the growth inhibition is 19% in experiment [1] and 98% (active) in experiment [4]. In addition, the inhibition in experiment [2] was 49%; in experiment [3] it was -3%. Moreover, the result in experiment [5], in experiment [6], in experiment [7] and in experiment [8] was inactive.

Turning to `Cc1c(Cc2ccccc2Br)cnc2nc(N)nc(N)c12`, the results for the growth inhibition in experiment [1] and in experiment [4] were 97% (active) and 88% (active), respectively. The results for the inhibition in experiment [2] and in experiment [3] were 67% (active) and 0%, respectively. The result in experiment [5], in experiment [6], in experiment [7] and in experiment [8] was inactive.

As for `CCOC(=O)C1=C(C)NC2=C(C(=O)CCC2)C1c1cn(Cc2ccc(Cl)cc2Cl)nc1-c1ccccc1` (stereo not given), the growth inhibition is 96% (active) in experiment [1] and 100% (active) in experiment [4]. Also, the inhibition was -5% in experiment [2] and -2% in experiment [3]. The outcome in experiment [5], in experiment [6], in experiment [7] and in experiment [8] was inactive.

Take `CCCc1cc(Cc2cnc(N)nc2N)cc(CC)c1OC`: the growth inhibition is 1% in experiment [1] and 97% (active) in experiment [4]. Further, the inhibition in experiment [2] is 4%; in experiment [3], -7%. Besides, the result in experiment [5], in experiment [6], in experiment [7] and in experiment [8] was inactive.

As for `Cc1c(N)ccc2[nH]c(-c3ccc(N)cc3)nc12`, the growth inhibition in experiment [1] is 40%; in experiment [4], 97% (active). Further, the inhibition in experiment [2] and in experiment [3] was 0% throughout. Besides, the outcome in experiment [5], in experiment [6], in experiment [7] and in experiment [8] was inactive.

Regarding `Cc1cccc2[nH]c(-c3cccc(-c4cccc(NC(=O)NCc5ccccc5)c4)c3)nc12`, the growth inhibition is 27% in experiment [1] and 94% (active) in experiment [4]. Besides, the inhibition is 12% in experiment [2] and 5% in experiment [3]. Also, the result in experiment [5], in experiment [6], in experiment [7] and in experiment [8] was inactive.

On to `O=c1cc(NCCCCNCc2cccc(Cl)c2)[nH]c2ccccc12`, for which the figures for the growth inhibition in experiment [1] and in experiment [4] were 41% and 98% (active), respectively. Further, the figures for the inhibition in experiment [2] and in experiment [3] were 2% and -3%, respectively. Moreover, the outcome in experiment [5], in experiment [6], in experiment [7] and in experiment [8] was inactive.

As to `O=c1n(CC2CCCCC2)c2cc(Cl)cc(OCCNc3ccncc3)c2n1CC1CCCCC1`, the growth inhibition in experiment [1] is 64% (active); in experiment [4] it was 100% (active). Further, the inhibition in experiment [2] was 2%; in experiment [3], -3%. Also, the outcome in experiment [5], in experiment [6], in experiment [7] and in experiment [8] was inactive.

For the compound `CC(C)Cn1c(Sc2ccc(C#N)c([N+](=O)[O-])c2)nnc1-c1ccccc1`, the growth inhibition in experiment [1] is 12%; in experiment [4], 83% (active). Besides, the inhibition in experiment [2] was 17%; in experiment [3], 2%. In addition, the result in experiment [5], in experiment [6], in experiment [7] and in experiment [8] was inactive.

For `CS(=O)(=O)Nc1ccc(OCCCCCCOc2ccc(NS(C)(=O)=O)cc2)cc1`, the growth inhibition in experiment [1] is 82% (active); in experiment [4], 93% (active). Moreover, the inhibition in experiment [2] is 3%; in experiment [3], 4%. The result in experiment [5], in experiment [6], in experiment [7] and in experiment [8] was inactive.

As to `COc1cc(-n2cnc3cc(-c4ccc(Cl)cc4)sc3c2=O)ccc1OCCN1CCC(c2cccc(NC(C)=O)c2)CC1`, the growth inhibition in experiment [1] is 80% (active); in experiment [4], 99% (active). Further, the inhibition in experiment [2] is 61% (active); in experiment [3], -4%. The result in experiment [5], in experiment [6], in experiment [7] and in experiment [8] was inactive.

As for `Cc1cccc(CNc2nccc3[nH]c4ccccc4c23)c1`, the growth inhibition in experiment [1] is 51% (active); in experiment [4], 92% (active). Also, the inhibition in experiment [2] was 14%; in experiment [3], 0%. The outcome in experiment [5], in experiment [6], in experiment [7] and in experiment [8] was inactive.

For `CCCCN(CCCC)C(=N)c1cccc2c1CCCC2`, the growth inhibition is 9% in experiment [1] and 95% (active) in experiment [4]. For the same compound, the inhibition in experiment [2] was 11%; in experiment [3], -2%. Further, the outcome in experiment [5], in experiment [6], in experiment [7] and in experiment [8] was inactive.

As to `COc1ccc(C2CC(=O)C3=C(C2)NC(C)=C(C(=O)OC(C)C)C3c2c(F)cccc2Cl)cc1OC` (stereo not given), the growth inhibition in experiment [1] is 81% (active); in experiment [4], 93% (active). Besides, the values for the inhibition in experiment [2] and in experiment [3] were 0% and -1%, respectively. Also, the outcome in experiment [5], in experiment [6], in experiment [7] and in experiment [8] was inactive.

With `COCCN1CCN(Cc2ccc(-c3ccc(-c4nc5c(C)cccc5[nH]4)s3)cc2)CC1`, the growth inhibition was 52% (active) in experiment [1] and 95% (active) in experiment [4]. In addition, the inhibition is 32% in experiment [2] and -2% in experiment [3]. The result in experiment [5], in experiment [6], in experiment [7] and in experiment [8] was inactive.

With `O=C(C=Cc1ccc(-c2nc3ccccc3[nH]2)cc1)NC1CCN(Cc2ccccc2)CC1`, the growth inhibition in experiment [1] was 88% (active); in experiment [4], 99% (active). The values for the inhibition in experiment [2] and in experiment [3] were 15% and 3%, respectively. The outcome in experiment [5], in experiment [6], in experiment [7] and in experiment [8] was inactive.

For the compound `COCCNCc1ccc(-c2cccc(CNC3CCN(Cc4ccccc4)CC3)c2)cc1`, the growth inhibition in experiment [1] is 101% (active); in experiment [4], 100% (active). Further, the inhibition in experiment [2] is 30%; in experiment [3], 0%. Besides, the outcome in experiment [5], in experiment [6], in experiment [7] and in experiment [8] was inactive.

For `CN(C)CCOc1ccc2[nH]c(-c3cccc(OCc4ccccc4)c3)nc2c1C#N`, the results for the growth inhibition in experiment [1] and in experiment [4] were 86% (active) and 100% (active), respectively. Also, the values for the inhibition in experiment [2] and in experiment [3] were 48% and -5%, respectively. The result in experiment [5], in experiment [6], in experiment [7] and in experiment [8] was inactive.

Consider `Cc1cc2[nH]c(-c3ccc(C(=O)NCCCN4CCN(c5cccc(Cl)c5)CC4)cc3)nc2cc1Cl`, for which the growth inhibition in experiment [1] was 73% (active); in experiment [4], 98% (active). Further, the inhibition in experiment [2] is 1%; in experiment [3], 6%. The result in experiment [5], in experiment [6], in experiment [7] and in experiment [8] was inactive.
